From PubChem BioAssay AID1224817 (Yan Lab, Georgia Cancer Center, Augusta University, 2016)
Out of some 2,000 compounds screened, about 25 (1%) were called active. The sample as a whole holds a higher share of actives than the screen did. Values without a mark were called inactive.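 Rule for the calls: active = log2 luciferase ratio at or below -0.5849, meaning signal at two thirds of solvent-only control or lower; inactive = the rest.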

Experiment: eIF4E expression suppression, luciferase knock-in reporter – cell-based, HT1080, primary screen (AID 1224817);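 note: luciferase reports endogenous eIF4E expression since it is co-expressed from the native EIF4E locus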
Conditions: HT1080 EIF4E-luc2 knock-in reporter, 16 h, at 2.5 µM, hits give low values

SMILES | log2 luciferase activity ratio
N[C@H](C(=O)O)[C@H]1ON=C(Cl)[C@@H]1O | -0.333
O=C(O)C1C(C(=O)O)C(C(=O)O)C1C(=O)O (centres undefined) | -0.115
CC(C)CCC[C@@H](C)[C@H]1CC[C@H]2[C@@H]3CC[C@H]4C[C@H](N)CC[C@]4(C)[C@H]3CC[C@]12C | 0.0721
CC(C)C(Nc1ncnc2nc[nH]c12)C(=O)O (centres undefined) | 0.37
NCCN1C(=O)c2ccccc2C1(O)c1ccc(Cl)cc1 (centres undefined) | 0.275
Cc1ccc(S(=O)(=O)OCC(=O)O)cc1 | 0.01
Cc1ccn2c(CCc3nnc4cc(C)ccn34)nnc2c1 | -0.0744
N=c1ncn(C/C=C/c2ccccc2)c2nc[nH]c12 | 0.287
O=C(O)CSCC(=O)c1ccccc1 | -0.355
Cc1ccc2nc(-c3ccc(NC(=O)c4ccc(N)cc4)c(S(=O)(=O)O)c3)sc2c1 | 0.394
COc1nc(N)nc2c1ncn2C1CC(O)C(CO)O1 (centres undefined) | 0.0307
O=C(O)C1CC[N-]CC1.O=C(O)C1CC[N-]CC1.[NH2-].[NH2-].[Pt+4] | 0.578
O=C(O)C(=O)/C=C(\O)c1ccc(Br)cc1 | -0.065
CC(=O)Nc1ccc(-c2cc(C(=O)O)c3cc4ccccc4cc3n2)cc1 | 0.356
CN1CCN(CC(=O)N2c3ccccc3Sc3cc4ccccc4cc32)CC1 | 0.0693
CS(=O)(=O)Nc1ccc(Nc2c3ccccc3nc3ccccc23)cc1 | 0.308
Cc1c2ccccc2c(CSC(=N)N)c2ccccc12 | -2.19 (active)
COc1ccc(CNC(C)C(=O)O)cc1 (centres undefined) | -0.198
O=C(O)c1cc(=O)[nH]c(=S)[nH]1 | 0.238
O=C(O)Cc1c(O)ccc2ccccc12 | -0.364
O=S1(=O)C(c2ccccc2)C(N2CCCCC2)C1C1CC2c3ccccc3C1c1ccccc12 (centres undefined) | 0.456
O=C(O)C(C1NCCS1)N1C(=O)c2ccccc2C1=O (centres undefined) | -0.326
NCCNCC(O)CO (centres undefined) | 0.073
O=C1c2ccccc2C(=O)N1CCCSc1ccccc1 | 0.412
O=C(O)CC1(C(=O)O)CCCCC1 | -0.621 (active)
Cc1cc(N2CCCCC2)nc2ccc(Cc3ccc4nc(N5CCCCC5)cc(C)c4c3)cc12 | 0.559
NC(=O)/C(=C\c1ccncc1)c1cccc2ccccc12 | -0.0804
COc1cc2oc3cc(=O)cc4oc(-c5ccccc5)cc(c2c2c1CCC(c1ccccc1)O2)c43 (centres undefined) | 0.143
NNC(=O)CCc1ccc2ccc3ccccc3c2c1 | -0.0063
